We go through 63 sequences from the supplement of paper PMC10338343.

For the assay, the system named is MIWI (PIWIL1) piRISC loaded with L1MC piRNA (30 nt). In words: pre-steady-state target cleavage rate (min^-1); MIWI and MILI are mouse PIWI proteins and EfPiwi is from a freshwater sponge; tags in brackets are library labels; higher = faster piRNA-guided slicing of the target. As to conditions: guide: L1MC piRNA 5'p-UAACUAAAUACUAUGCAAGCUGUAGGUCCU
The procedure: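 Cleave-'n-Seq: a library of target RNAs (target site embedded in constant flanks, ACAGCATTCCGCGTTAGTGATATCCG... 5' flank; DNA-blocked outside the site) at 0.1 nM was incubated with 1 nM active mouse MILI or MIWI piRISC (synthetic 5'-monophosphorylated piRNA guide) with or without 500 nM mouse GTSF1 at 33 °C for 1 min to 16 h. Uncleaved targets were sequenced and normalised to non-target controls, and the pooled three trials were fitted to a burst-and-steady-state model to give the pre-steady-state cleavage rate (min^-1; k3 is constrained to at most 1e-4). Sequence is the target site only; target names encode pairing extent (gX:gY) and contiguous / 1-mismatch / 2-mismatch / bulge geometry. Fits with R² ≤ 0 are excluded.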

The mark [1] stands for this setting: auxiliary factor: 500 nM mouse GTSF1.
Setting [2] is: auxiliary factor: none (no GTSF1).

± gives the standard deviation. Whole data set: some 8,200 sequences, median “pre-steady-state target cleavage rate” near 0.024, cut for the highest 2% near 1.3. Shown is part of a subset that was picked to be rich in the highest values.

With UCCUGGAUGAGCUAGCAUAGUAUUUAGAAA, the “pre-steady-state target cleavage rate” value under setting [1] stood at 0.124 ± 0.029.
Turning to AGCACCUACAGCUUGGAUAGUAUUUAGUUA, the “pre-steady-state target cleavage rate” value by setting is: under setting [1], 0.99 ± 0.049; under setting [2], 0.0433 ± 0.0065.
With UCCACCUACGGCUUGCAUAGUAUUUAGUUA, the “pre-steady-state target cleavage rate” value is, setting by setting: under setting [1], 0.921 ± 0.074; under setting [2], 0.0494 ± 0.01.
The corresponding values for UCCACCUACAGCUUGGAUAGUAUUUAGAUA are 0.319 ± 0.042 and 0.0137 ± 0.0027.
The corresponding values for UCCUGCAACAGCUUGCAAAGUAUUUAGUUA are 1.32 ± 0.076 and 0.0463 ± 0.01.
The corresponding values for AGGACCUACAGCUUGCAUAGUUUUUAGAUA are 0.259 ± 0.034 and 0.0189 ± 0.0055.
Regarding UCCUCCCACAGCUUGCAUAGUAUUUAGUUA, the “pre-steady-state target cleavage rate” value reads like this: under setting [1], 1.15 ± 0.04; under setting [2], 0.0641 ± 0.012.
Regarding UCCACCUUCAGCUUGCUUAGUAUUUAGUUA, the “pre-steady-state target cleavage rate” value is, setting by setting: under setting [1], 1.16 ± 0.037; under setting [2], 0.0231 ± 0.005.
The corresponding values for UCCUGCUACAGCUUGCAAACUAUUUAGUUA are 0.363 ± 0.027 and 0.00719 ± 0.0031.
The corresponding values for AGGACGUACAGCUUGGAUAGUAUUUAGUUA are 1.36 ± 0.067 and 0.0579 ± 0.0083.
The corresponding values for AGGACUCUACAGCUUGCAUAGUAUUUAGUUA are 1.28 ± 0.069 and 0.0617 ± 0.011.
Consider UCCUCCUACAGCUUGCAUAAUAUUUAGUUA, for which the “pre-steady-state target cleavage rate” value was 0.52 ± 0.03 under setting [1] and 0.0234 ± 0.0044 under setting [2].
The corresponding values for UGGACCAACAGCUUGCAUAGUAUUUAGAUA are 0.428 ± 0.022 and 0.0582 ± 0.014.
With UCCUGCUACAGCUAGGAUAGUAUUUAGUUA, the “pre-steady-state target cleavage rate” value by setting is: under setting [1], 1.15 ± 0.12; under setting [2], 0.006 ± 0.0018.
The corresponding values for UGGACCUACAGCAAGCAUAGUAUUUAGUAA are 0.898 ± 0.11 and 0.0053 ± 0.0019.
The corresponding values for UCGACCUACAGCUUGCAUAGUAUUAAGAUA are 0.248 ± 0.029 and 0.00627 ± 0.0027.
The corresponding values for UCGACCCACAGCUUGCAUAGUAUUUAGUUA are 1.19 ± 0.044 and 0.0644 ± 0.011.
As to AGGACCUACACGAUGCAUAGUAUUUACAAA, the “pre-steady-state target cleavage rate” value under setting [1] was determined as 0.19 ± 0.025.
Regarding UCGACCUACAGCUACCAUAGUAUUUAGUAA, the “pre-steady-state target cleavage rate” value under setting [1] was 0.355 ± 0.037.
Take UCCUGCUACAGCUUGCAUACAAUUUAGUAA: the “pre-steady-state target cleavage rate” value under setting [1] worked out at 0.0165 ± 0.008.
Regarding AGGUCCUUCAGCUUGCAUAGUAUUUAGUUA, the “pre-steady-state target cleavage rate” value is 1.42 ± 0.05 under setting [1] and 0.0947 ± 0.018 under setting [2].
The corresponding values for UCGACCUACAGCUUGCAUAGUAUUAUAGUUA are 1.32 ± 0.076 and 0.0387 ± 0.007.
The corresponding values for UCCUCCUACAGCUUGCAUACUAUUUAGAUA are 0.0831 ± 0.015 and 0.0075 ± 0.0022.
With UGGACCUACAGCUGCAUAGUAUUUAGUUA, the “pre-steady-state target cleavage rate” value runs as follows: under setting [1], 1.37 ± 0.11; under setting [2], 0.00982 ± 0.0031.
The corresponding values for AGGACGUUCAGCUUGCAUAGUAUUUAGUUA are 1.35 ± 0.063 and 0.0669 ± 0.01.
The corresponding values for AGGACCUACAGCAUGCUUAGUAUUUAGUUA are 0.977 ± 0.058 and 0.0155 ± 0.0029.
The corresponding values for UCGACCAACAGCUUGGAUAGUAUUUAGUUA are 1.67 ± 0.045 and 0.0693 ± 0.011.
With AGGACCUACACCUUGCAUAGUAUUUAGUUA, the “pre-steady-state target cleavage rate” value turned out to be 1.17 ± 0.037 under setting [1] and 0.0855 ± 0.015 under setting [2].
Regarding UGGACCUUCAGCUUGCUUAGUAUUUAGUUA, the “pre-steady-state target cleavage rate” value came to 1.49 ± 0.09 under setting [1] and 0.0441 ± 0.011 under setting [2].
The corresponding values for AGGACCAUCAGCUUGCAUAGUAUUUAGUUA are 1.3 ± 0.048 and 0.0926 ± 0.017.
AGGAGCUAGAGCUUGCAUAGUAUUUAGUUA: the “pre-steady-state target cleavage rate” value worked out at 0.922 ± 0.049 under setting [1] and 0.0536 ± 0.0099 under setting [2].
UCCACGAUCAGCUUGCAUAGUAUUUAGUUA: the “pre-steady-state target cleavage rate” value was determined as 1.55 ± 0.058 under setting [1] and 0.0711 ± 0.013 under setting [2].
The corresponding values for UCCACCUACAGCUUGCUUAGUAUUUAGUUA are 1.16 ± 0.05 and 0.0305 ± 0.0053.
As for UCCAUCUACAGCUUGCAUAGUAUUUAGUUA, the “pre-steady-state target cleavage rate” value under setting [1] turned out to be 0.731 ± 0.031 and the “pre-steady-state target cleavage rate” value under setting [2] was 0.0538 ± 0.0076.
With AGGACCUACAGCUUGCUAUAGUAUUUAGUUA, under setting [1], the “pre-steady-state target cleavage rate” value stood at 0.137 ± 0.037.
Same read-out and setting: next, UCCUCCUACAGCAUGCAUAGUAUUUAGAAA: 0.485 ± 0.066.
With AGGACCAACAGCUUGCAUUGUAUUUAGUUA, the “pre-steady-state target cleavage rate” value by setting is: under setting [1], 0.923 ± 0.044; under setting [2], 0.0356 ± 0.0086.
The corresponding values for AGGACCUACAGCUUGCUUAGUAUUUAGUUA are 1.43 ± 0.071 and 0.066 ± 0.015.
The corresponding values for UCCUGGAUGUGCUUGCAUAGUAUUUAGAUA are 0.118 ± 0.023 and 0.0188 ± 0.0067.
As to UCCAUCCUACAGCUUGCAUAGUAUUUAGUUA, the “pre-steady-state target cleavage rate” value runs as follows: under setting [1], 0.558 ± 0.029; under setting [2], 0.0561 ± 0.0096.
In the case of UCCUGCUUGAGCUUGCAUAGUAUUUAGUAA, the “pre-steady-state target cleavage rate” value is 0.491 ± 0.051 under setting [1] and 0.0206 ± 0.004 under setting [2].
Regarding AGGACCUACAGCUAGCAUAGUAAUUAGUUA, the “pre-steady-state target cleavage rate” value runs as follows: under setting [1], 0.745 ± 0.06; under setting [2], 0.0091 ± 0.0021.
For the sequence UCGACCUACAGCUUGGUUAGUAUUUAGUUA, the “pre-steady-state target cleavage rate” value was 1.42 ± 0.058 under setting [1] and 0.00908 ± 0.0026 under setting [2].
The corresponding values for UCGACCUACAGCUUGCAUAGUAUUUUAGUUA are 1.21 ± 0.053 and 0.0302 ± 0.0073.
With UCCUGGAACAGCUUGCAUAGUAUUCUAGUUA, the “pre-steady-state target cleavage rate” value reads like this: under setting [1], 0.285 ± 0.041; under setting [2], 0.0119 ± 0.0031.
Regarding UCGACCUACAGCUUGCAUAGUAUUCUAGUUA, the “pre-steady-state target cleavage rate” value runs as follows: under setting [1], 0.882 ± 0.094; under setting [2], 0.0316 ± 0.0072.
The corresponding values for AGGACCUACAGCUUGCUUAGAAUUUAGUUA are 0.377 ± 0.04 and 0.00929 ± 0.0032.
UCCUGGAUGUCCAUGCAUAGUAUUUUGUUA: under setting [1], the “pre-steady-state target cleavage rate” value was 0.00484 ± 0.0039.
With UGGACCUACAGCUUGCAUAGUAUUUAGCUUA, the “pre-steady-state target cleavage rate” value was 0.316 ± 0.023 under setting [1] and 0.0288 ± 0.0059 under setting [2].
The corresponding values for AGGACCAACAGCUUGCUUAGUAUUUAGUUA are 1.31 ± 0.066 and 0.0459 ± 0.0084.
As to UCGACCUACUGCUUGCAAAGUAUUUAGUUA, the “pre-steady-state target cleavage rate” value is, setting by setting: under setting [1], 1.33 ± 0.037; under setting [2], 0.051 ± 0.01.
The corresponding values for UCGACCUACAGCGUUGCAUAGUAUUUAGUUA are 1.21 ± 0.073 and 0.0561 ± 0.01.
AGGACCGUACAGCUUGCAUAGUAUUUAGUUA: the “pre-steady-state target cleavage rate” value by setting is: under setting [1], 1.16 ± 0.061; under setting [2], 0.0943 ± 0.019.
As for UCCUGGAUCAGCUUGCUAAGUAUUUAGUAA, the “pre-steady-state target cleavage rate” value under setting [1] is 0.00706 ± 0.004.
As to UCCUGGUACAGCUUGACAUAGUAUUUAGUUA, the “pre-steady-state target cleavage rate” value under setting [1] was determined as 0.271 ± 0.027.
Consider UCCUGGUACAGCUUGCAAAGUAUUUAGUUA, for which the “pre-steady-state target cleavage rate” value reads like this: under setting [1], 0.711 ± 0.046; under setting [2], 0.0405 ± 0.0074.
The corresponding values for UCCUGGUUGUGCUUGCAUAGUAUUUAGUUA are 0.584 ± 0.032 and 0.0455 ± 0.0097.
The corresponding values for UCCUGCUACAGCUUGCAUAGUCUUUAGUUA are 0.279 ± 0.034 and 0.0195 ± 0.0047.
Turning to UCCUGCUACAGCUUGCAUAGAUUUUAGAAA, the “pre-steady-state target cleavage rate” value under setting [1] is 0.00439 ± 0.0033.
Same read-out and setting: to UCCUGGAUGUCGAACGUAAGUAUUUAAUUA belongs less than 0.0001.
On the same count and under the same terms, to UCCUGGAACAGCUUGCAUAGAUUUUAGUAA belongs 0.0419 ± 0.015; to AGGACCUACAGCUUGCAUAGAUAUUUAGUUA, 0.143 ± 0.048.
Regarding UGGACCUACAGUUUGCAUAGUAUUUAGUUA, the “pre-steady-state target cleavage rate” value under setting [1] turned out to be 1.5 ± 0.088 and the “pre-steady-state target cleavage rate” value under setting [2] was determined as 0.0675 ± 0.013.
